Reference: PubChem BioAssay (EPA / NIEHS)
Results filed as inconclusive are left out. Active and inactive are the calls of the source. Rule for the calls, unless noted: active = hit-call score of the fitted dose curve at least 0.9, where 1 is the maximum; inactive = score below 0.9.

Legend:
[1] = target: Paired box protein Pax-6 (Homo sapiens) (UniProt P26367); assay: ATG_Pax6_CIS: Attagene CIS-FACTORIAL HepG2 Assay for human Paired Box 6 (PAX6) (AID 2282956); conditions: HepG2 CIS-FACTORIAL PAX6 reporter transcription, RNA readout; actives raise or lower the signal
Paired box protein Pax-6 (Homo sapiens), sequence (P26367 whole entry, looked up): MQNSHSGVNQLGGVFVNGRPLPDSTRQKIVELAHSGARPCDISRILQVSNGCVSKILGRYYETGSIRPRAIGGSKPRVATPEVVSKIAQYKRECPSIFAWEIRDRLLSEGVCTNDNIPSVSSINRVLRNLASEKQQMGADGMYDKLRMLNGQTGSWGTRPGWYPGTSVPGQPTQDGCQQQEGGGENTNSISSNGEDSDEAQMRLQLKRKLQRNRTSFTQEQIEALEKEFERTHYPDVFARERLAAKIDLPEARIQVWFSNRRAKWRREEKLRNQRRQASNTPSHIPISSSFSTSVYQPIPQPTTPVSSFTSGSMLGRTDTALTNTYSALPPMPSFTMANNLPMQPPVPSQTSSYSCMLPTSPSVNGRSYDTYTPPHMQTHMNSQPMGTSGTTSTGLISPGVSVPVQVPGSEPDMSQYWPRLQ
Summary of the method: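 Transient MRTU transfection of HepG2 → compound exposure 24 h → TriZol RNA, oligo(dT) RT → PCR, 6-FAM primer extension, HpaI cut → capillary electrophoresis; activity fitted both directions against DMSO.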

[2] = ATG_PXRE_CIS: Attagene CIS-FACTORIAL HepG2 Assay for human Pregnane X Receptor Element (PXRE) (AID 2282957); conditions: HepG2 Attagene CIS-FACTORIAL PXRE reporter, mRNA; actives raise or lower the signal
Summary of the method: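 Transfect HepG2 with MRTUs (cis promoter elements); dose chemical, incubate 24 h; isolate RNA, RT with oligo(dT), PCR, 6-FAM label, HpaI cut, CE. Gain/loss fit vs DMSO.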

[3] = ATG_PPRE_CIS: Attagene CIS-FACTORIAL HepG2 Assay for human Peroxisome Proliferator-activated Response Element (PPRE) (AID 2282958); conditions: HepG2 PPRE cis-element reporter, Attagene transcription factor profiling; actives raise or lower the signal
Summary of the method: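 Cells are first transfected transiently with the multiplexed reporter library, then dosed for 24 h. Total RNA is reverse-transcribed, amplified, fluorescently end-labeled and HpaI-cut before capillary electrophoresis; activity is fitted bidirectionally against DMSO controls.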

[4] = ATG_Sox_CIS: Attagene CIS-FACTORIAL HepG2 Assay for human SRY-box transcription factor (SOX) (AID 2282960); conditions: HepG2 Attagene cis-factorial SOX reporter, mRNA; actives raise or lower the signal
Summary of the method: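 Transient MRTU transfection of HepG2; 24 h compound incubation; TriZol RNA, oligo(dT) RT, PCR, 6-FAM primer extension, HpaI cut, CE. Bidirectional fit, DMSO = baseline.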

[5] = target: Transcription factor Sp1 (Homo sapiens) (UniProt P08047); assay: ATG_Sp1_CIS: Attagene CIS-FACTORIAL HepG2 Assay for human Specificity Protein 1 (Sp1) (AID 2282961); conditions: HepG2 Sp1 cis-reporter transcription, actives raise or lower the signal
Transcription factor Sp1 (Homo sapiens), sequence (P08047 whole entry, looked up): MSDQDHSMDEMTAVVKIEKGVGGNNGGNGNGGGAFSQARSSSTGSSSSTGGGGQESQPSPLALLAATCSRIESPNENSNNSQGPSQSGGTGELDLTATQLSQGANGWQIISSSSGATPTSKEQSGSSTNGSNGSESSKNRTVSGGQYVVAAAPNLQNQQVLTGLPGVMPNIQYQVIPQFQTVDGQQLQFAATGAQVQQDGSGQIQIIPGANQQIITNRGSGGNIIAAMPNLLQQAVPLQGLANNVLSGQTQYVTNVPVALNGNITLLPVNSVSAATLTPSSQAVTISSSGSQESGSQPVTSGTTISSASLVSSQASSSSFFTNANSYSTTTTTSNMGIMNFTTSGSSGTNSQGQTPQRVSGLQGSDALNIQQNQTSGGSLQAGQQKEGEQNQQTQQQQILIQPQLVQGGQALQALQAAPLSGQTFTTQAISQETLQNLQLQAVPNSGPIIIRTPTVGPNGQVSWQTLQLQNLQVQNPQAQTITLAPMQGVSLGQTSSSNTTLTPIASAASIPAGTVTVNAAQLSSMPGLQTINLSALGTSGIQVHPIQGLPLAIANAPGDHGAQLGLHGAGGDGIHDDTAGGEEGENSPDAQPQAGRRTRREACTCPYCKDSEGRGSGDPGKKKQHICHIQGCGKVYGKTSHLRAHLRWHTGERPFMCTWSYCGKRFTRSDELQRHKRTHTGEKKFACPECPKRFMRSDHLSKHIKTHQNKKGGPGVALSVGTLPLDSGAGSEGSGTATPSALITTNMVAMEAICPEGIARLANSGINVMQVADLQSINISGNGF
Summary of the method: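 Endogenous Sp1 activity was gauged in human liver HepG2 cells bearing transfected reporter units under a cis-regulating promoter. After 24 h dosing, reporter mRNA was quantified by RT-PCR with capillary electrophoresis, and activity fitted bidirectionally versus DMSO.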

[6] = ATG_SREBP_CIS: Attagene CIS-FACTORIAL HepG2 Assay for human Sterol Regulatory Element Binding (SREBP) (AID 2282962); conditions: HepG2 Attagene cis-factorial SREBP reporter, mRNA; actives raise or lower the signal
Summary of the method: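 Transfected HepG2 (cis-regulated reporter library, endogenous TFs) → compound 24 h → total RNA → oligo(dT) RT → reporter-specific PCR → FAM primer extension, HpaI cut → CE fluorescence. Fit bidirectional vs DMSO.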

[7] = target: Signal transducer and activator of transcription 3 (Homo sapiens) (UniProt P40763); assay: ATG_STAT3_CIS: Attagene CIS-FACTORIAL HepG2 Assay for human Signal Transducer and Activator of Transcription 3 (STAT3) (AID 2282963); conditions: HepG2, Attagene cis-factorial STAT3 reporter transcription; actives raise or lower the signal
Signal transducer and activator of transcription 3 (Homo sapiens), sequence (P40763 whole entry, looked up): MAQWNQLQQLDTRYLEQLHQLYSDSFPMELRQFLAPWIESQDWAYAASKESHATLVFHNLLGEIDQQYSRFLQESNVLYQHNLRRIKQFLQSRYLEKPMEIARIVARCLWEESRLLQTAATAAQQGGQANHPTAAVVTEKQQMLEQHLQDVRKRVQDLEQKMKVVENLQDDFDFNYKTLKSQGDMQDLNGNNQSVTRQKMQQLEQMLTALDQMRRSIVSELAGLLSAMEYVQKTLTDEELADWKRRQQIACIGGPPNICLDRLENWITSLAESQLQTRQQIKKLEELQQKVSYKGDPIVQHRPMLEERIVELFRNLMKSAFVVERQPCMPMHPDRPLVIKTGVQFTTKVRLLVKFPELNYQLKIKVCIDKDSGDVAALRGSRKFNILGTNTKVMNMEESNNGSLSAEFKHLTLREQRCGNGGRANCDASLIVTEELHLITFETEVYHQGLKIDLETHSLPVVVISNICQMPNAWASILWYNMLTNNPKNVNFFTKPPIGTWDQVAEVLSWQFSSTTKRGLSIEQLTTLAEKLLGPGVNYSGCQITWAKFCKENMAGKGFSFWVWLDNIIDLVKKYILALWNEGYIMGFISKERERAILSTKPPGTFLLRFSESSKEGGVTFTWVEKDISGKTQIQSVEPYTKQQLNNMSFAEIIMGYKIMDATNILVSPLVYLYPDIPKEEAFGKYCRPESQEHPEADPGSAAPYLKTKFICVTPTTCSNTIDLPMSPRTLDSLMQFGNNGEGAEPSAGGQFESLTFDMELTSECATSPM
Summary of the method: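 HepG2 cells transiently transfected with cis-element-driven multiple reporter transcription units; after 24 h chemical exposure, reporter mRNA measured by RT-PCR, 6-FAM primer-extension labelling, HpaI digestion and capillary electrophoresis. Bidirectional fitting versus DMSO baseline.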

[8] = ATG_TA_CIS: Attagene CIS-FACTORIAL HepG2 Assay for human TA Basal Promoter (AID 2282964); conditions: HepG2 Attagene CIS-factorial TA basal promoter reporter; actives raise or lower the signal
Summary of the method: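 Cis-factorial format in HepG2: reporters report endogenous factors, not chimeric Gal4 fusions. After 24 h treatment, reporter transcripts were measured by RT-PCR-capillary electrophoresis fluorescence, analysed bidirectionally versus DMSO.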

[9] = ATG_TAL_CIS: Attagene CIS-FACTORIAL HepG2 Assay for human TAL Basal Promoter (AID 2282966); conditions: HepG2 Attagene cis-factorial TAL promoter reporter; actives raise or lower the signal;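 note: background control endpoint measuring basal TAL promoter reporter mRNA not a specific factor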
Summary of the method: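 Fluorescence of labelled reporter cDNA fragments, resolved by capillary electrophoresis, gave the readout. Human HepG2 liver cells carried transiently transfected cis-element reporter units and were treated for 24 hours; activity was fitted bidirectionally against DMSO.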

[10] = ATG_TGFb_CIS: Attagene CIS-FACTORIAL HepG2 Assay for human Transforming Growth Factor (TGF) (AID 2282967); conditions: HepG2 Attagene CIS TGFb reporter, mRNA transcription; actives raise or lower the signal
Summary of the method: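 Multiplexed cis-reporter HepG2 system, 24 h treatment; mRNA induction read by fluorescence after RT-PCR and CE; DMSO negative control, bidirectional curve fitting.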

[11] = ATG_VDRE_CIS: Attagene CIS-FACTORIAL HepG2 Assay for human Vitamin D Receptor Element (VDRE) (AID 2282968); conditions: HepG2 VDRE cis-reporter transcription, actives raise or lower the signal
Summary of the method: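 HepG2 cells transiently transfected with cis-element reporter units, dosed 24 h; reporter mRNA measured by RT-PCR, 6-FAM labeling, HpaI digestion and capillary electrophoresis. Activity fitted bidirectionally against DMSO baseline.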

[12] = target: Nuclear receptor subfamily 1 group I member 3 (Homo sapiens) (UniProt Q14994); assay: ATG_CAR_TRANS: Attagene TRANS-FACTORIAL HepG2 Assay for human Constitutive Androstane Receptor (CAR) (AID 2282969; active = hit-call score of the fitted dose curve at least 0.9, where 1 is the maximum;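 note: activators raise reporter mRNA above DMSO so AC50 marks induction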); conditions: HepG2 Attagene TRANS-FACTORIAL CAR reporter
Nuclear receptor subfamily 1 group I member 3 (Homo sapiens), sequence (Q14994 whole entry, looked up, the tested form may be a part): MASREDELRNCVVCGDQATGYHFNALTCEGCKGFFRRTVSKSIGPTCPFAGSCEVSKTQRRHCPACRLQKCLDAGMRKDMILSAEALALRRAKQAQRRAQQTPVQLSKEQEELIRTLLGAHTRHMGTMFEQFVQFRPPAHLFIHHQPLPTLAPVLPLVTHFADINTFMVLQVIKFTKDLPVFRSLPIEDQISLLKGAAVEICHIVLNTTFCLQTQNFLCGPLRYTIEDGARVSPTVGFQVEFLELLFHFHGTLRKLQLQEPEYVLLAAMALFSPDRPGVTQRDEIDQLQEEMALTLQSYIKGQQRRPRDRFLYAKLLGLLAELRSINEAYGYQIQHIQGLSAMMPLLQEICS
Summary of the method: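 HepG2 cells transiently transfected with multiplexed GAL4-UAS reporter units expressing chimeric NR-Gal4 proteins; compound exposure 24 h. Reporter mRNA measured by RT-PCR, 6-FAM labelling, HpaI digestion and capillary electrophoresis; gain-of-signal fitted against DMSO baseline.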

[13] = target: X-box-binding protein 1 (Homo sapiens) (UniProt P17861); assay: ATG_Xbp1_CIS: Attagene CIS-FACTORIAL HepG2 Assay for human X-box Binding Protein 1 (XBP1) (AID 2282972); conditions: HepG2 XBP1 cis-element reporter, Attagene multiplex; actives raise or lower the signal
X-box-binding protein 1 (Homo sapiens), sequence (P17861 whole entry, looked up): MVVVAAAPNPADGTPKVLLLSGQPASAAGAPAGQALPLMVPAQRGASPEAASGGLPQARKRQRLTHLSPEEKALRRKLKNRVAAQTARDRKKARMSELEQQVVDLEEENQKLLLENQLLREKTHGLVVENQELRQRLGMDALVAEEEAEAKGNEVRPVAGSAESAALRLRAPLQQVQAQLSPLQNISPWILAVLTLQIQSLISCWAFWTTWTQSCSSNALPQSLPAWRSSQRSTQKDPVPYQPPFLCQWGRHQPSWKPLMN
Summary of the method: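 HepG2, transient MRTU transfection (cis-promoter driven), 24 h compound exposure. Total RNA → oligo(dT) RT → PCR → 6-FAM labeling → HpaI cut → CE. Bidirectional fit vs DMSO.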

[14] = ATG_M_19_TRANS: Attagene TRANS-FACTORIAL HepG2 Assay for M19 Transcription Factor (Internal Marker) (AID 2282974; active = hit-call score of the fitted dose curve at least 0.9, where 1 is the maximum); conditions: HepG2 Attagene TRANS-FACTORIAL M19 internal marker reporter
Summary of the method: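 Cells: human HepG2, transiently transfected with multiplexed reporter transcription units. Exposure: 24 h. Detection: RT-PCR of reporter mRNA with capillary electrophoresis. Analysis: gain-of-signal vs DMSO.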

[15] = target: Glucocorticoid receptor (Homo sapiens) (UniProt P04150); assay: ATG_GR_TRANS: Attagene TRANS-FACTORIAL HepG2 Assay for human Glucocorticoid Receptor (GR) (AID 2282978; active = hit-call score of the fitted dose curve at least 0.9, where 1 is the maximum;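 note: activators score as hits since higher reporter transcript over DMSO is fitted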); conditions: HepG2 Attagene TRANS GR reporter, mRNA transcription
Glucocorticoid receptor (Homo sapiens), sequence (P04150 whole entry, looked up, the tested form may be a part): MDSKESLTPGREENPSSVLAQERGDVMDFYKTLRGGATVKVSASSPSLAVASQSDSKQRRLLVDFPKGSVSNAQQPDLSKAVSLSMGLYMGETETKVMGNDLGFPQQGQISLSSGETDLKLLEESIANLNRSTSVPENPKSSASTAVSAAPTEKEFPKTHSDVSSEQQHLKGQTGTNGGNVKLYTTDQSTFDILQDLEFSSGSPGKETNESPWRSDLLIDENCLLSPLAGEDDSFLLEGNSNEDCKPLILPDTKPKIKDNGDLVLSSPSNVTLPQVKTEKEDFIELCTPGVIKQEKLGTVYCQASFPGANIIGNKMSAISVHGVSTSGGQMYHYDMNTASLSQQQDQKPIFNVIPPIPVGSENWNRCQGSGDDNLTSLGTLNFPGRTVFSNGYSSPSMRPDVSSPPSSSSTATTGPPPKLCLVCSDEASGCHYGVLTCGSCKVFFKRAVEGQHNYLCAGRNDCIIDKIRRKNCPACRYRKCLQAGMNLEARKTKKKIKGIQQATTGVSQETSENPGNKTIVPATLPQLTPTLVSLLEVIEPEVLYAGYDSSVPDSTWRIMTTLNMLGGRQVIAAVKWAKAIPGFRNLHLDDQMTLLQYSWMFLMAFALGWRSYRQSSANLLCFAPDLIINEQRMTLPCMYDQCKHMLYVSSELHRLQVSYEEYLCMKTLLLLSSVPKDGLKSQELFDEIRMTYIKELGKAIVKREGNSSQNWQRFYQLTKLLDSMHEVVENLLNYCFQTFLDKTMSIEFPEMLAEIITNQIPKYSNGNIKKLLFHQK
Summary of the method: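 In this trans-factorial format, exogenous NR-GAL4 chimeric proteins in transfected HepG2 cells regulate GAL4-UAS reporter transcription. After 24 h treatment, reporter mRNA induction relative to DMSO is read by RT-PCR and capillary electrophoresis.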

[16] = ATG_TCF_b_cat_CIS: Attagene CIS-FACTORIAL HepG2 Assay for human T-Cell-Factor with beta-catenin (TCF/b-cat) (AID 2282965); conditions: HepG2 TCF/beta-catenin cis-reporter transcription, actives raise or lower the signal
Summary of the method: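 HepG2 cells transiently transfected with multiple cis-promoter-regulated reporter transcription units, so endogenous transcription factor activity is measured. Reporter mRNA read 24 hours after dosing by RT-PCR, fluorescent labelling and capillary electrophoresis; bidirectional fitting against DMSO.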

[17] = target: Steroid hormone receptor ERR1 (Homo sapiens) (UniProt P11474); assay: ATG_ERRa_TRANS: Attagene TRANS-FACTORIAL HepG2 Assay for human Estrogen-Related Receptor alpha (ERRa) (AID 2282971; active = hit-call score of the fitted dose curve at least 0.9, where 1 is the maximum); conditions: HepG2 Attagene TRANS reporter, ERRa transactivation
Steroid hormone receptor ERR1 (Homo sapiens), sequence (P11474 whole entry, looked up, the tested form may be a part): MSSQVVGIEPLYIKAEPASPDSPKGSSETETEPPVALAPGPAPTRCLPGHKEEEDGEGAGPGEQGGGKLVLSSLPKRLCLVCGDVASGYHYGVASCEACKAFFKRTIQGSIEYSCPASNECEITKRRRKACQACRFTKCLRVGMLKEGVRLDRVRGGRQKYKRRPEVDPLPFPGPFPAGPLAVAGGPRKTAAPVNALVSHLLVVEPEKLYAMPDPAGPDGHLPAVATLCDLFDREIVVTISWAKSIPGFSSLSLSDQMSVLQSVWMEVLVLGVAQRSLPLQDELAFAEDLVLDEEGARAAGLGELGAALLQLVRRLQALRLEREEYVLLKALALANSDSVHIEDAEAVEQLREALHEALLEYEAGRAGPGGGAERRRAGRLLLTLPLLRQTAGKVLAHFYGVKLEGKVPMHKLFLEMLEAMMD
Summary of the method: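 Reporter transcript induction was quantified by RT-PCR and capillary electrophoresis of FAM-labelled, HpaI-cut products after 24 h treatment of HepG2 cells carrying transiently transfected GAL4-UAS reporter units and an exogenous ERRa-Gal4 fusion; activity scored as increase over DMSO.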

[18] = target: Estrogen-related receptor gamma (Homo sapiens) (UniProt P62508); assay: ATG_ERRg_TRANS: Attagene TRANS-FACTORIAL HepG2 Assay for human Estrogen-Related Receptor gamma (ERRg) (AID 2282977; active = hit-call score of the fitted dose curve at least 0.9, where 1 is the maximum;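 note: hits increase reporter signal over DMSO so potencies reflect activators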); conditions: HepG2 Attagene TRANS reporter, ERRg transactivation
Estrogen-related receptor gamma (Homo sapiens), sequence (P62508 whole entry, looked up, the tested form may be a part): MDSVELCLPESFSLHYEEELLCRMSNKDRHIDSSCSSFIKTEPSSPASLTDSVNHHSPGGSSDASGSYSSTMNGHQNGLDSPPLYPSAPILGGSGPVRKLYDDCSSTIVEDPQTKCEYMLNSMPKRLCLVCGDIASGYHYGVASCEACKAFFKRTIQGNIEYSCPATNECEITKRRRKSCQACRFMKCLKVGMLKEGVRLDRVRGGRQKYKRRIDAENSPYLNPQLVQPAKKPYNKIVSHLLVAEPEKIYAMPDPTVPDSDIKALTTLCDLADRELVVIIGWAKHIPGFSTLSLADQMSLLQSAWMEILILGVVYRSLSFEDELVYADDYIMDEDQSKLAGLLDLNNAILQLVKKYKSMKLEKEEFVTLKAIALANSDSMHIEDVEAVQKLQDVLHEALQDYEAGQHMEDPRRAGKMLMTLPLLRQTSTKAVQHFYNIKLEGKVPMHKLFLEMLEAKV
Summary of the method: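 HepG2 cells transiently transfected with multiplexed GAL4-UAS reporter units and chimeric NR-Gal4 constructs were exposed to test chemicals for 24 h. Reporter mRNA was measured by RT-PCR, 6-FAM primer extension, HpaI digestion and capillary electrophoresis; gain-of-signal versus DMSO.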

[19] = target: Bile acid receptor (Homo sapiens) (UniProt Q96RI1); assay: ATG_FXR_TRANS: Attagene TRANS-FACTORIAL HepG2 Assay for Farnesoid X Receptor (FXR) (AID 2282979; active = hit-call score of the fitted dose curve at least 0.9, where 1 is the maximum;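 note: hits raise reporter mRNA above DMSO so AC50 marks FXR activation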); conditions: HepG2 Attagene TRANS FXR-GAL4 reporter transcription
Bile acid receptor (Homo sapiens), sequence (Q96RI1 whole entry, looked up, the tested form may be a part): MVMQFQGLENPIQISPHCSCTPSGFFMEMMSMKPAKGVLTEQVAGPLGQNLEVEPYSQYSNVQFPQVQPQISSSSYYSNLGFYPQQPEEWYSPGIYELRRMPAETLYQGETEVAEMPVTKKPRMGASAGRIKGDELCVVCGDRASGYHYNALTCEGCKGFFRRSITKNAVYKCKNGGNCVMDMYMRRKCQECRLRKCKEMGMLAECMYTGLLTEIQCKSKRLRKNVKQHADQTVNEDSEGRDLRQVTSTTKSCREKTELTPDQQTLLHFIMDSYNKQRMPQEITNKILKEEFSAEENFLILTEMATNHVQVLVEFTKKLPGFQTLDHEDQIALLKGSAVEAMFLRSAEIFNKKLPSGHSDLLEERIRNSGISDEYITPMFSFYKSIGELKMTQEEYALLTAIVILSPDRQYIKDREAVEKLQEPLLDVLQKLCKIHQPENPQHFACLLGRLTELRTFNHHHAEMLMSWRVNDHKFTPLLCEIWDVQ
Summary of the method: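 Transient transfection of HepG2 with multiplexed GAL4-UAS reporter units; exogenous FXR-GAL4 chimera. Dose 24 h → TriZol RNA → oligo(dT) RT → PCR, 6-FAM primer extension, HpaI cut → CE. Gain vs DMSO.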

Measured: AC50

Cc1ccc(S(=O)(=O)O)cc1C
not listed: [15] | [16] | [17] | [18] | [19]
inactive: all other assays above

COc1ccc(/C=C/S(=O)(=O)NC(=O)c2ccc(C)cc2Cl)cc1
not listed: [12] | [16] | [17] | [18] | [19]
inactive: all other assays above

O=C1CCC(N2C(=O)c3ccccc3C2=O)C(=O)N1 (stereo not given)
not listed: [11] | [12] | [14] | [17] | [18] | [19]
inactive: all other assays above

CN(C)c1ccc(Cc2ccc(N(C)C)cc2)cc1
active: [2] 26.6 µM | [3] 36.7 µM | [5] 100 µM | [6] 43.4 µM | [10] 130 µM | [11] 25.8 µM
not listed: [12] | [14] | [15] | [16]
inactive: all other assays above

O=C(NS(=O)(=O)/C=C/c1ccccc1)c1ccc(F)cc1Cl
active: [2] 34.9 µM
not listed: [11] | [15] | [17] | [19]
inactive: all other assays above

Cc1ccc(N)cc1O
not listed: [14] | [16] | [17] | [18] | [19]
inactive: all other assays above

O=C(O)c1cc(N=Nc2ccc(S(=O)(=O)Nc3ccccn3)cc2)ccc1O
not listed: [12] | [17] | [18] | [19]
inactive: all other assays above

O=C1CCCCCN1
not listed: [12] | [14] | [15] | [17]
inactive: all other assays above

CCOC(=O)COc1ccc2c(c1)CC(NCC(O)c1cccc(Cl)c1)CC2 (stereo not given)
not listed: [15] | [16] | [17] | [19]
inactive: all other assays above
